This passage reports Potency results from PubChem BioAssay (Tox21).

Values joined by “and” are separate entries in the source; they are usually repeats but may differ in a detail not shown here. Equal values may be shown once. Inconclusive results are not listed. A call without a number means that no potency is given here. Active and inactive are the calls of the source. Calls follow the shape of the dose curve; as a rule, active = well fitted inhibition curve with a large enough effect in the signal ratio in the repeat runs (not every such curve was filed as active); inconclusive = weak or mixed curves, or effect the other way; inactive = no such curve, though single readings can be large or run the other way; the % refers to the signal ratio.
Potency is read from the fitted curve at half-maximal effect.

Chain of Glucocorticoid receptor (Homo sapiens) (P04150 whole entry, looked up): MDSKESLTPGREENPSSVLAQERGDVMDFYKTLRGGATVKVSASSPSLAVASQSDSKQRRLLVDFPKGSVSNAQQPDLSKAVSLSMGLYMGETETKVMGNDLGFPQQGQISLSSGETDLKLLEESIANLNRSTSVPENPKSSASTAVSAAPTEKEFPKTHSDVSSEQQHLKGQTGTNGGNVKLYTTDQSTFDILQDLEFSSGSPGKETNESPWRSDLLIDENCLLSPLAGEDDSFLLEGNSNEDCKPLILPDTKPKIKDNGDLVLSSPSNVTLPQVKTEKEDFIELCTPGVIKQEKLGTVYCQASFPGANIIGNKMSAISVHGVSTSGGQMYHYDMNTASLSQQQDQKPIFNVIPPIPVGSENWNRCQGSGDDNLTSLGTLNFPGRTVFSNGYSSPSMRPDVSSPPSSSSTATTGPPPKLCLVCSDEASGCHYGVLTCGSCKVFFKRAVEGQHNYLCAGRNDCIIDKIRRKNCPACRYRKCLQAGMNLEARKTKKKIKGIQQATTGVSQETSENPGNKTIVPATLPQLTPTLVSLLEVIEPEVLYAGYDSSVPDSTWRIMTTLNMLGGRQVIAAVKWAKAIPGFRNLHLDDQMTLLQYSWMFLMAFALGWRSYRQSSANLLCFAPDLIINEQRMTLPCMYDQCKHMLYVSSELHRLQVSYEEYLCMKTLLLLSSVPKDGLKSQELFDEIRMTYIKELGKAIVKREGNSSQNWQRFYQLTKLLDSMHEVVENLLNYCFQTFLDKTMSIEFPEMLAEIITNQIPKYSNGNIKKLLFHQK

This experiment addresses Glucocorticoid receptor (Homo sapiens) (UniProt P04150). Kind of experiment: qHTS assay to identify small molecule antagonists of the glucocorticoid receptor (GR) signaling pathway (AID 720692). The conditions noted are these: GR-bla HeLa, beta-lactamase FRET ratio, dexamethasone-stimulated, 18 h; series mostly up to 58.5 µM. The source says: U.S. Tox21 Program National Center for Advancing Translational Sciences [NCATS] NIH Chemical Genomics Center [NCGC] U.S. Environmental Protection Agency [EPA] National Institutes of Environmental Health Sciences [NIEHS] National Toxicology Program [NTP] U.S. Food and Drug Administration [FDA] Tox21 Assay Overview: The Glucocorticoid receptor (GR) is one of the members of the nuclear receptor family of ligand-dependent transcription factors. GR plays a critical role in carbohydrate, protein and lipid metabolisms and programmed cell death. CellSensor GR-bla HeLa cell line (Invitrogen) contains a beta-lactamase reporter gene under the control of the glucocorticoid response element stably integrated into HeLa cells, a cervical cancer cell line that expresses glucocorticoid receptor. The activation of the reporter gene under culture conditions can be detected by fluorescence intensity. This cell line has been used to screen the Tox21 10K compound library and to identify the compounds that inhibit the GR signaling.
Tox21 Assay Protocol Summary: The GR-bla HeLa cells were dispensed at 1500 cells/5 ul/well in 1536-well black wall/clear bottom plates using a Multidrop Combi (ThermoFisher Scientific, Waltham, MA) dispenser. After the assay plates were incubated at a 37 C/5% CO2 incubator for 4 hours, 23 nL of compounds dissolved in DMSO, positive controls or DMSO only was transferred to the assay plate by a pintool station (Kalypsys, San Diego, CA), followed by addition of 1 uL of dexamethasone (5 nM, final concentration in the well). The plates were incubated at 37 C for 18 hours. After 1 uL of LiveBLAzerTM B/G FRET substrate was added using a Flying Reagent Dispenser (Aurora Discovery, San Diego, CA), the plates were incubated at room temperature for 2 hours, and fluorescence intensity was measured by an Envision plate reader (PerkinElmer, Shelton, CT).
For orientation: Quantitative high-throughput screening tests each substance at several concentrations.
On to `Cc1ccc(C(C)c2ccc(C)c(C)c2)cc1C`, for which the Potency result was “inactive”. In the case of `CC(=O)OC/C=C/c1ccccc1` it was “inactive”; in that of `CC/C(=C\C(=N/O)C(N)=O)C(C)[N+](=O)[O-]` (stereo not given), “inactive”. Under `COC(Cc1ccccc1)OC` stands “inactive”; under `CC[C@H](C)[C@@H](C(=O)O)n1sc2ccccc2c1=O`, “inactive”. Under `CCCCOc1ccc(CC(=O)NO)cc1` stands “inactive”. In the case of `Cn1c(N)nc2nc[nH]c2c1=O`, the Potency result is “inactive”. Under `CC(CN)CCCN` (stereo not given) stands “inactive”; under `CC(O)C1CCCCC1` (stereo not given), “inactive”. Under `CC[C@@H]1C[C@H](N(Cc2cc(C(F)(F)F)cc(C(F)(F)F)c2)C(C)=O)c2cc(C(F)(F)F)ccc2N1C(=O)OC(C)C` stands “inactive”; under `CC(C)CCCC(C)CCO` (stereo not given), “inactive”; under `COCCOCCOCCOCCOC`, “inactive”. Under `CCN(CCO)CCCC(C)Nc1ccnc2cc(Cl)ccc12` (stereo not given) stands “inactive”; under `Nc1nc(N)c(-c2ccccc2)s1`, “inactive”; under `O=c1[nH]cnc2ccccc12`, “inactive”. As to `C=CC(=O)OCCOC(=O)CCC(=O)O`, the Potency entry was “inactive”. In the case of `CN1CCC(OC(c2ccccc2)c2ccccc2)CC1` it was “inactive”; in that of `CC(=O)NCCCS(=O)(=O)O`, “inactive”; in that of `CN(C)CC/C=C1\c2ccccc2COc2ccccc21`, “inactive”. For `CC(=O)c1ccc2c(c1)[C@H](NC(=O)c1ccc(F)cc1)[C@@H](O)C(C)(C)O2`, the Potency result was “inactive”. Under `CCCCCCc1ccc(N)cc1` stands “inactive”; under `Cc1c(Cn2ccnc2)c2ccccc2n1CCC(=O)O`, “inactive”; under `O=C(O)/C=C/c1cnc[nH]1`, “inactive”. For the molecule `NCCCOCCOCCOCCCN`, the Potency entry was “inactive”. In the case of `CCOC(=O)CC(C)C` it was “inactive”; in that of `O=C(O)Cc1cc(I)c(Oc2ccc(O)c(I)c2)c(I)c1`, 9.1 µM (active) and 3.47 µM (active); in that of `CC1(C)[C@H]2CC[C@]1(C)[C@H](O)C2`, “inactive”. In the case of `CC(C)(C)c1cc(CO)cc(C(C)(C)C)c1O` it was 44.5 µM (active); in that of `COc1ccccc1OC(=O)Oc1ccccc1OC`, “inactive”; in that of `O=S(=O)(O)c1ccc(O)c2ncccc12`, “inactive”. Under `CCCc1ccccc1` stands “inactive”; under `C=CC(C)(CCC=C(C)C)OC(=O)c1ccccc1` (stereo not given), “inactive”. As to `CCCCCOC(=O)COc1cc(N2C(=O)C3=C(CCCC3)C2=O)c(F)cc1Cl`, the Potency result is “inactive”.

With `O=C(NN1CCCC1)NS(=O)(=O)c1ccc(Cl)cc1`, the Potency entry was “inactive”.

Turning to `Cc1cccc(OCCOc2cccc(C)c2)c1`, the Potency result was “inactive”. In the case of `CC(C)CC=O` it was “inactive”. Under `CC(Cc1cccc(C(F)(F)F)c1)NCCOC(=O)c1ccccc1` (stereo not given) stands “inactive”; under `N=C(N=C(N)N)N1CCOCC1`, “inactive”. In the case of `CC(C)c1cccc(C(C)C)c1NC(=O)NS(=O)(=O)c1cc(C(C)(C)O)co1` it was “inactive”. Regarding `CCN(CC)CCNC(C(=O)OCCC(C)C)c1ccccc1` (stereo not given), the Potency result is “inactive”.
